A selection: hits, their analogues and other compounds. The true share with any hit is near 5.1%.
KCC2 mod – modulates chloride dependent transport by human KCC2; Q9H2X9; hit rate 2.2% among 190,000; B-score of Tl+ flux slope (higher = more flux/activation; lower = inhibition) at 10 µM; KCC2 cells, thallium flux FluoZin-2 fluorescence;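 active means thallium flux slope and its plate-corrected score both differing from the plate sample mean at a set confidence after two filtering rounds, in either direction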;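 further: slope of fluorescence scaled to starting intensity during 10 to 20 s after thallium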
S1P3 antagonist – antagonists of human S1P3 receptor. CHO S1P3 NFAT-BLA reporter, FRET fluorescence, antagonist mode. inhibition, % at 4.98 µM. hit rate 0.27% among 170,000. AID 485;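 active means inhibition above the plate cutoff, the mean inhibition of test wells on that plate plus 3 SD, cut at about 28% in these data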;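 further: cells challenged with S1P at its EC80 of 0.8 µM; blue over green emission ratio from cleaved BLA substrate after 4 h stimulation; 0% = S1P-stimulated wells and 100% = unstimulated DMSO-only wells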
ROMK primary – human ROMK K+ channel modulation, primary screen; Tet-inducible ROMK, thallium flux fluorescence; actives lie on both sides; hit rate 2% among 130,000; B-score at 10 µM; AID 1918;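 active means signal ratio slope over the read window, or its plate-corrected B-score, at least 3 SD from the plate mean, either direction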;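 further: B-score of the F/F0 ratio slope over 7 to 12 s after thallium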
Target sequence (P48048 whole entry, looked up): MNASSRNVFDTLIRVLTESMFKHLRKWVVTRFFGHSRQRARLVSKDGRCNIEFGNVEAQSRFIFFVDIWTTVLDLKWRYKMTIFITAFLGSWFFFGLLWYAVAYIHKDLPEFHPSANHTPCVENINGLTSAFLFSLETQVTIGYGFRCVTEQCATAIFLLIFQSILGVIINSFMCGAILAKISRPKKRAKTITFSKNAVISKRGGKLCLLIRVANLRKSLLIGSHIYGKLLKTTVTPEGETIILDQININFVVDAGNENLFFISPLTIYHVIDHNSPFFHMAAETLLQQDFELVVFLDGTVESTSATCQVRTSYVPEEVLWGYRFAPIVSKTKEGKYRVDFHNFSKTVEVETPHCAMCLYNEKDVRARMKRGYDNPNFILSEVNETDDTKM
S1P4 antag – antagonists of human S1P4 receptor; O95977; S1P4-expressing cells, antagonist mode, reporter read-out; inhibition, % at 4.98 µM; hit rate 0.26% among 220,000; AID 1510; in the data active means inhibition above about 29%;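 further: 0% = wells stimulated with agonist and 100% = vehicle wells without agonist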
RAM inhibit – inhibitors of the yeast RAM network; S. cerevisiae dse1pr::URA3 reporter, 5-FOA growth OD615, 2 d; analog-sensitive cbk1-as2 kinase mutant strain; inhibition, % at 50 µM; hit rate 1.8% among 190,000; AID 868;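 active means inhibition above a set limit, 3 SD over mean compound inhibition, cut at about 8.4% in these data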;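 further: 0% = DMSO-only wells with no growth and 100% = 10 µM 1-NA-PP1 full growth; inhibition rescues growth on 5-FOA so higher OD means more RAM inhibition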
S1P4 agonist – agonists of human S1P4 receptor. O95977. S1P4-expressing cell line, agonist reporter assay. activation, % at 4.98 µM. hit rate 0.35% among 220,000; in the data active means activation above about 11%;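 further: 0% = DMSO vehicle and 100% = reference agonist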
The depositor's hits bear a star; nt = not tested or not shown.

SMILES	KCC2 mod	S1P3 antagonist	ROMK primary	S1P4 antag	RAM inhibit	S1P4 agonist
COc1ccc(N2CCN(CC(=O)NC(=O)NC(C)(C)C)CC2)cc1	-0.342	-11.9	-0.134	4.6	2.6	1.4
CC(C)CC(COCc1cccc(Cl)c1)N1CCN(C(=O)c2cccc(C(F)(F)F)c2)CCC1=O (centres undefined)	-0.922	11.7	-2.45	13.9	3.7	0.2
O=C(N[C@@H](Cc1c[nH]c2ccccc12)C(=O)O)c1ccc(Cl)cc1	0	-15.8	1.26	0.6	8.9*	0.2
Cc1ccc(S(=O)(=O)N(Cc2ccccc2)c2ccccc2C(=O)NCc2ccco2)cc1	nt	nt	nt	3.5	9.0*	-1.2
COc1ccc(C2C3=C(CC(C)(C)CC3=O)Nc3c2c(=O)[nH]c(=O)n3Cc2ccccc2)cc1OC (centres undefined)	0.0875	2.6	nt	-22.2	5.7	0.3
COc1ccc(C(CCc2ccc(C)o2)NC(=O)Nc2ccc(OC)cc2OC)cc1 (centres undefined)	-0.0396	nt	nt	-7.4	10.1*	0.2
Cc1c(C(=O)NC(=S)NCC(C)C)oc2ccccc12	2.01	6.5	-0.376	9.6	4.8	-1.5
COC(=O)Cn1c(=NC(=O)c2nc3ccccc3s2)sc2cc(S(N)(=O)=O)ccc21	0.62	-4.3	0.0135	-32.8	8.6*	0.7
CCOC(=O)c1c(C)[nH]c(C2=NNC(=Nc3cccc(Cl)c3)SC2)c1C	-0.0949	2.4	0.314	8.0	2.8	-1.3
CCOC(=O)c1sc2ncnc(NCc3ccco3)c2c1C	128*	nt	2.07	11.1	-1.2	1.6
CCCN(CC1CC1)C(=O)COC(=O)c1ccc2c(c1)C(=O)N(c1ccc(OCC)cc1)C2=O	0.392	-6.9	-2.97	-12.0	10.7*	-1.2
Cc1nc(Nc2ccc(C(=O)O)cc2)sc1-c1ccccc1	-0.398	-9.8	3.68*	-12.7	3.2	2.3
NC(=O)c1ccc2c(c1)OCCO2	-3.19*	6.2	0.0246	3.2	1.4	-0.3
CCNc1nc(SCCOc2ccc(Br)cc2)nc(N(C)C)n1	-0.07	9.9	0.0292	-3.7	1.3	0.3
CC1CC1c1ccc(/C=C(\C#N)C(=O)Nc2cc(Cl)ccc2Cl)o1 (centres undefined)	-0.201	-0.7	nt	-5.3	8.7*	4.6
Cc1sc(NC(=O)c2ccco2)c(C(c2cccnc2)N2CCN(c3ccc(F)cc3)CC2)c1C (centres undefined)	-0.0891	-31.0	nt	-7.3	8.4*	0.5
Cc1c(C)n(CC(O)CNc2ccccc2)c2ccccc12 (centres undefined)	0.032	-3.5	0.0447	9.6	-1.2	0.5
CSc1nc(Cl)c(Cc2ccc(OCC(C)C)cc2)c(N2CCOCC2)n1	-0.169	-9.2	1.51	-20.3	8.6*	0.7
Cc1nc2ccccn2c(=O)c1CCN1CCC(C(=O)c2ccc(F)cc2)CC1	1.36	-10.1	-2.65	-1.4	-0.7	81.1*
CC(C)C(C)(C#N)NC(=O)CSc1ncnc2sc(-c3ccccc3)cc12 (centres undefined)	-3.57*	nt	0.47	3.6	2.0	-4.8
CC(C)c1nnc(NC(=O)CSc2nnc(NC(=O)c3c(F)cccc3F)s2)s1	0.105	-5.8	0.315	5.9	10.5*	-0.2
CCSc1n[nH]c2nc3c(c(=O)n12)C1(CCCC1)Cc1ccccc1-3	-0.836	nt	nt	-9.5	6.0	-2.5
CC1(c2cc(C(F)(F)F)n3nc(C(=O)O)cc3n2)CC1	0.557	nt	1.4	-8.2	1.2	0.8
Cc1ccc(Sc2ncccc2COC(=O)Nc2ccccc2)cc1	-0.343	nt	nt	-12.1	9.2*	-2.7
C=CCSC1=NC(=O)/C(=C/c2cccs2)S1	-0.537	2.5	-5.66*	0.7	2.3	0.1
SMILES	KCC2 mod	S1P3 antagonist	ROMK primary	S1P4 antag	RAM inhibit	S1P4 agonist
Cc1ccc2oc(=O)c3cc(C(=O)N4CCN(C(=O)c5ccco5)CC4)sc3c2c1	-2.47*	-1.1	nt	6.0	1.4	-0.7
Cc1ccc(-n2c(CNC(=O)c3cccs3)nnc2SCC(=O)NO)cc1	0.886	-0.7	-0.2	-11.2	0.4	-2.1
CC(CCc1ccccc1)NC(=O)CCCCCNc1nc(=S)[nH]c2ccccc12 (centres undefined)	0.406	18.5	1.04	0.6	1.6	-2.5
C=CCn1c(=O)/c(=C2/Sc3cc(OC)ccc3N2C)s/c1=C1\C(=O)N(CC)C(=S)N1C	nt	10.0	0.525	4.7	10.5*	3.1
S=c1[nH]nc(COc2ccccc2)n1C1CCCCC1	11.5*	-49.4	0.261	-17.4	2.6	1.1
COc1ccc(CCNCC(O)COc2cccc(Br)c2)cc1 (centres undefined)	0.831	-4.0	-1.64	-3.3	2.1	-0.9
O=C(NCc1ccco1)C1CC(c2ccc(F)cc2)=NO1 (centres undefined)	0.167	-4.6	nt	-9.7	nt	0.2
O=C(CNc1ccc2ccccc2c1)N/N=C/c1cc2ccccc2nc1Cl	0.252	1.0	nt	5.2	0.4	-0.2
COc1ccc(C2=NN(C(=O)CCCC(=O)O)C(c3cn(-c4ccccc4)nc3-c3ccccc3)C2)cc1 (centres undefined)	-1.01	0.7	nt	10.9	nt	-2.5
O=C(NNC(=O)c1cnccc1C(F)(F)F)c1cccc(Cl)c1	0.00541	-4.5	nt	2.9	nt	1.8
Cc1ccc(S(=O)(=O)N2CCCCC2C(=O)Nc2nncs2)cc1 (centres undefined)	0.937	-7.6	nt	3.6	nt	0.4
O=C(NCc1ccccc1)C1=C[C@@H](c2ccc(Br)cc2)C[C@@H](OCc2ccc(CO)cc2)O1	-1.05	-24.1	nt	2.9	8.8*	1.3
COc1ccccc1CNc1nc(S(=O)(=O)c2ccccc2)c(Cl)s1	-0.694	-26.9	0.0585	-18.2	9.8*	0.8
C=C(C)C(=O)Nc1cccc(C2=NOC3(C2)C[C@@H](C(N)=O)N(C(=O)/C=C/C=C/C)C3)c1 (some centres undefined)	-0.284	nt	nt	nt	nt	nt
N=C1/C(=C/c2ccc(-c3cccc(C(=O)O)c3)o2)C(=O)N=C2SC=C(c3ccccc3)N12	-4.53	6.2	2.26*	-7.2	3.6	1.4
CCOc1ccc(C(=O)NCC(=O)OCC(=O)N2CCCCC2)cc1	0.472	nt	0.946*	-4.6	0.3	-0.3
COc1ccccc1NS(=O)(=O)c1ccc(N/N=C/c2c(C)nn(-c3ccccc3)c2N2CCCC2)c([N+](=O)[O-])c1	-0.911	-11.1	nt	-1.3	9.6*	0.4
COc1ccc(CCn2c(C(C)C)nc3c(c(=O)c4ccccc4n3C)c2=O)cc1	-4.25*	0.6	nt	-10.6	8.9*	-2.5
Nc1n[nH]c(S(=O)(=O)CCCc2ccccc2)n1	-0.517	-27.4	nt	5.2	-0.1	-1.9
CCOc1ccc(Br)cc1CN(CC)CC	-1.34	-12.5	nt	13.9	nt	-1.2
O=C(COC(=O)c1cc([N+](=O)[O-])ccc1NCCO)NCc1cccs1	-1.74	-6.2	0.62	-11.9	11.0*	-1.0
COc1ccc(CNC(=O)c2coc(=O)c3ccccc23)c(OC)c1	0.0743	-5.6	-0.0733	9.2	1.7	-0.2
CN(C)CCNc1ncnc2c1sc1nc(-c3ccccc3)c3c(c12)CCCC3	1.25	-2.7	nt	-6.0	nt	-1.0
S=c1nc(-c2ccccc2)[nH]c2ccccc12	39.6*	0.6	7.33*	-11.2	0.4	-0.8

Screening results: PubChem BioAssay, several laboratories
